# Values joined by “and” are separate entries in the source; they are usually repeats but may differ in a detail not shown here. Equal values may be shown once. Over roughly 5,300 compounds, “PER2::LUC luminescence relative to vehicle control” has its median near 0.96; the highest 2% begin near 1.3. For the sample, the highest values were picked, then their nearest neighbours and some compounds at random.
# Tested on: mPer2Luc MEF
# Assay: PER2::LUC luminescence relative to vehicle control (fold of vehicle); higher = higher PER2::LUC reporter signal
# Settings: 10 µM
# Outline: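 The reported values are PER2::LUC luminescence as fold of vehicle control in mouse embryonic fibroblasts carrying the mPer2Luc reporter. Cells were seeded at ~3000 per well in 384-well plates in DMEM with 10% FBS at 37 °C and 5% CO2, and compounds were added at 10 μM 48 h later. ONE-Glo luminescence was read 24 h and 30 h after treatment.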
Compound,PER2::LUC luminescence (time after treatment 24 h),PER2::LUC luminescence (time after treatment 30 h)
Cc1o[nH]c(=O)c1CC(N)C(=O)O (racemic),0.875,0.984
NCC(CC(=O)O)c1ccc(Cl)s1 (racemic),1.04,0.985
CCCC(=O)O[C@@H]1[C@@H](C)[C@@]2(O)[C@@H](C=C(CO)C[C@]3(O)C(=O)C(C)=C[C@@H]23)[C@@H]2C(C)(C)[C@]12OC(=O)CCC,1.13,0.899
C=CCc1ccc(OC)cc1,0.993,0.968
COc1cc2c(cc1F)C(c1ccccc1Cl)=Nc1c(n[nH]c1C)N2,0.461,0.367
NCCc1ccc(O)cc1,1.03 and 0.947,0.942 and 0.934
C[C@@H]1OC(=O)[C@H]2C[C@H]3CCCC[C@@H]3[C@@H](/C=C/[C@H]3CCC[C@H](C)N3C)[C@@H]12,0.807,0.884
N=C(N)NCCCCCCCCCCNC(=N)N,0.972,0.965
COC(N)=O,1.07,1.01
Cn1cnc(CCN)c1,0.826,0.66
O=[N+]([O-])c1cc([As](=O)(O)O)ccc1O,1.08,1.54
COc1ccc(O)c(C(C)(C)C)c1.COc1ccc(O)cc1C(C)(C)C,0.868,1.18
O=[N+]([O-])c1ccc([As](=O)(O)O)cc1,1.13,0.866
CC(=O)OCC1=C[C@H]2[C@@H]3C(C)(C)[C@]3(OC(=O)Cc3ccccc3)C[C@@H](C)[C@]2(O)[C@@H]2C=C(C)C(=O)[C@@]2(O)C1,1.21,1.09
CC(C)CC(NC(=O)C(Cc1ccccc1)NC(=O)CNC(=O)C(C)NC(=O)C(N)Cc1ccc(O)cc1)C(=O)O (stereo not given),1.03,0.904
Cc1ncc(C[n+]2csc(CCO)c2C)c(=O)[nH]1,1.01,0.895
CN(C(=O)Cc1ccc(Cl)c(Cl)c1)[C@H](CN1CCCC1)c1cccc(N=C=S)c1,0.676,0.687
O=C(O)CF,1.08,1.08
COc1ccc(C(C)(C)C)cc1CN[C@H]1C2CCN(CC2)[C@H]1C(c1ccccc1)c1ccccc1,0.868,0.939
NC(CCCCCP(=O)(O)O)C(=O)O (racemic),1.22,1.09
Cc1[nH]c2ccc(O)cc2c1CCN,1.08 and 1.05,0.977 and 1.35
"C=CCN1CC[C@@]2(C)c3cc(O)ccc3C[C@@H]1C2C (single isomer, unassigned; (+))",0.969,0.939
COC1=CC(=O)O[C@@H](CCc2ccc3c(c2)OCO3)C1,0.859,0.763

Compound,PER2::LUC luminescence (time after treatment 24 h),PER2::LUC luminescence (time after treatment 30 h)
CCN(CC)C(=O)NC1CC2c3cccc4[nH]cc(c34)CC2N(C)C1 (stereo not given),0.846,0.986
COc1ccc(/C=C/c2cc(O)cc(O)c2)cc1,1.69,1.76
NCCc1c[nH]c2ccc(O)cc12,0.925,0.97
COc1c2c3c4c(c(OC)c(=O)c5c(O)cc(OC)c(c6c(OC)cc(O)c(c1=O)c63)c54)[C@@H](C(C)=O)[C@@](C)(O)C2,1.14,1.06
CC(=O)Oc1ccc(/C=C/c2cc(OC(C)=O)cc(OC(C)=O)c2)cc1,1.76,1.65
OCC1C(O)C(O)C2C(O)CCN12 (stereo not given),1.1,1.08
COC1=CC(=O)O[C@@H](/C=C/c2ccc3c(c2)OCO3)C1,0.149,0.152
O=C(O)[C@@H]1C[C@H]2C[C@@H](CP(=O)(O)O)CC[C@H]2CN1,1.03,0.966
CCCCCCC(=O)CCCCCC/C=C/C[C@@H](O)[C@H](O)[C@@](N)(CO)C(=O)O,1.26,1.35
CC1=C[C@]23C(=O)[C@@H](C=C(CO)[C@@H](O)[C@]2(O)[C@H]1O)[C@H]1[C@@H](C[C@H]3C)C1(C)C,0.981,0.957
CC(=O)OC12CC(C)C3(O)C4C=C(C)C(=O)[C@@]4(O)CC(CO)=C[C@H]3C1C2(C)C (stereo not given in full),1.15,0.967
NCCc1ccccc1,1.03,1.04
NCCc1ccccn1,0.99,1.45
CC[C@H](C)[C@@H]([C@@H](CC(=O)N1CCC[C@H]1[C@H](OC)[C@@H](C)C(=O)N[C@H](C)[C@@H](O)c1ccccc1)OC)N(C)C(=O)[C@@H](NC(=O)[C@@H](NC)C(C)C)C(C)C,0.378,0.38
NNC(N)=O,1.09,0.875
CC(=O)Nc1cc([As](=O)(O)O)ccc1O,1.04 and 1.02,1.06 and 0.878
CCCN1C[C@H](C)N([C@H](c2ccc(C(=O)N(CC)CC)cc2)c2cccc(OC)c2)C[C@H]1C,0.894,0.899
C=C(C)c1cc2cc(C(C)=O)c(O)cc2o1,1.31,1.39
COC1=CC(=O)O[C@@H](/C=C/c2ccccc2)C1,1.28,1.35
NC(=O)CI,1.59,1.31
CC1(C)C(=O)N(c2ccc(C#N)c(C(F)(F)F)c2)C(=S)N1c1ccc(C(N)=O)c(F)c1,1.06,1.11
COc1cc(=O)oc(/C=C/C=C/C=C/C(C)=C/[C@@]2(C)O[C@H](C)[C@](C)(O)[C@H]2O)c1C,0.952,0.913

# — the supplement of paper PMC9334596
